# Assay results: ChEMBL document CHEMBL1157539, “Thousands of chemical starting points for antimalarial lead identification” (Nature, 2010)
# Test system: Plasmodium falciparum
# Experiment: GSK_TCMDC: Inhibition of Plasmodium falciparum Dd2 in whole red blood cells, using parasite LDH activity as an index of growth. Test compounds present at 2uM
# Format: functional
row,Structure (SMILES),Inhibition [%]
1,O=C(Nc1ccc(C(=O)Oc2ccc(-c3ccccc3)cc2)cc1)N[C@@H](Cc1ccc(O)cc1)C(=O)NC1CCN(Cc2ccc(O)cc2)C1.O=C(O)C(F)(F)F (some centres not stated),60
2,CCOC(=O)c1c(NC(=O)c2ccccc2)sc2c(O)c(CN(CC)CC)ccc12.Cl,100
3,c1ccc(Oc2ccc(Nc3ccnc4cc(-c5csc(CNCCN6CCOCC6)n5)ccc34)cc2)cc1,99
4,Cc1[nH]c2ccc(-c3ccc(N(C)C)cc3)cc2c(=O)c1Cl,96
5,CC(C)CN1CCCN(Cc2cccc(NC(=O)c3ccc(-c4ccccc4)cc3)c2)CC1.O=C(O)C(F)(F)F,24
6,Cc1cc(N[C@@H](CC(C)C)C(=O)NCCOc2ccccc2)nc(Nc2ccccc2)n1.O=C(O)C(F)(F)F,9
7,CC(=O)C1=NN(c2ccc(Cl)cc2)C(c2cccs2)N1c1ccccc1 (configuration not stated),70
8,O=C(NCCN1CCOCC1)c1csc(C2CCCN(C(=O)c3ccc(O)c(-c4cc(Cl)cc(Cl)c4)c3)C2)n1 (configuration not stated),50
9,CC(C)(NCc1ncc[nH]1)c1nc(-c2ccc(Cl)c(O)c2)c(-c2ccncc2)[nH]1.Cl,97
10,O=C(Nc1ccc(Cl)c(Cl)c1)Nc1ccc2nccc(N3CCN(Cc4ccccc4)CC3)c2c1,100
11,COc1ccc2nccc(NCC3(O)CCC(NCc4ccc5c(n4)NC(=O)CS5)CC3)c2n1.Cl (configuration not stated),23
12,COc1ccc(-c2ccc(CNC(=O)c3cccc(C#N)c3)c(F)c2)cc1CN1CCCN(C)CC1.O=C(O)C(F)(F)F,30

# Test system: HepG2
# Experiment: GSK_TCMDC: Percent inhibition of human HepG2 cell line. Test compounds present at 10uM.
# Format: functional
row,Structure (SMILES),Inhibition [%]
1,CC(C)[C@H](NC(=O)c1ccc(O)c(-c2cccc(C(F)(F)F)c2)c1)C(=O)NCCN1CCCCC1,3
2,COc1cc(NC(=O)/C=C/c2cccc3cc[nH]c23)ccc1OCCN(C(C)C)C(C)C.Cl,11
3,NCc1ccc(CNCc2ccc(-c3ccc(-c4nc5cc(F)ccc5[nH]4)cc3)cc2)cc1.O=C(O)C(F)(F)F,12
4,CC(C)CCNC(=N)Nc1ccc(OCCCOc2ccc(NC(=N)NCCC(C)C)cc2)cc1,0
5,O=C(O)C(F)(F)F.c1ccc(CNCc2ccc(-c3cccc(-c4nc5ccccc5[nH]4)c3)cc2)cc1,55
6,O=C(Cc1ccccc1)NC(c1ccccc1)c1ccc2cccnc2c1O (configuration not stated),49
7,Fc1ccc2[nH]c(-c3cccc(-c4cccc(CNCC5CCCO5)c4)c3)nc2c1.O=C(O)C(F)(F)F (configuration not stated),40
8,COc1ccc(O)c(C(=O)c2cc(C#N)c(=O)n(-c3ccc(Oc4ccccc4)cc3)c2)c1,22
9,O=C(NCCN1CCC(NC(=O)c2ccc(-c3ccccn3)s2)CC1)c1ccc(Cl)c(Cl)c1.O=C(O)C(F)(F)F,24
10,N#CC1(c2ccccc2)CCN(c2nc(NCCCN3CCCC3=O)nc(N3CCCC4CCCCC43)n2)CC1 (configuration not stated),0
11,O=C(/C=C/c1ccc(Cl)c(Cl)c1)NCCCCCCN1CCCN(C(=O)Nc2ccc(Cl)c(Cl)c2)CC1,25
12,CCC(=O)NC(c1ccco1)c1cc(Cl)c2cccnc2c1O (configuration not stated),58
13,Cl.c1ccc2cc(CNCCCN3CCN(CCCNCc4ccc5ccccc5c4)CC3)ccc2c1,60
14,CCN(CC)CCN(Cc1ccc(-c2ccc(C(F)(F)F)cc2)cc1)C(=O)c1c[nH]c2ccc(Br)cc12,80
15,c1ccc(COc2ccccc2COc2ccccc2-c2ccc3cccnc3n2)cc1,0
16,Cc1cc(SC(C)(C)C)cc2c(Cl)c(C(N)=O)cnc12,83
17,CC(C)(C)c1ccc(CN2CCC(NC(=O)c3cc(-c4cccc(C(F)(F)F)c4)cs3)C2)cc1.O=C(O)C(F)(F)F (configuration not stated),24
18,O=C(O)C(F)(F)F.c1cc(CNC2CCN(CC3CCCCC3)CC2)cc(-n2ccnc2)c1,3
19,CCCCCNc1nc(Nc2ccccc2C)nc2ccccc12.Cl,5
20,CC(C)[C@H](NC(=O)c1c(F)cccc1F)C(=O)Nc1ccc(Cc2nc3ccccc3s2)cc1,3

row,Structure (SMILES),Inhibition [%]
1,CN(C)C(=S)N/N=C1/C(=O)Nc2ccc(OC(F)(F)F)cc21,36
2,O=C(NC1CCCCN(Cc2ccccc2O)C1)c1cccc(C(F)(F)F)c1.O=C(O)C(F)(F)F (configuration not stated),0
3,CCSc1ccc(C)cc1CON1C(N)=NC(N)=NC1(C)C.Cl,66
4,COc1cc(NCCCNCc2cn(S(=O)(=O)c3ccccc3)c3ccccc23)nc2ccccc12,36
5,CC(CN1CCN(C)CC1)C(=O)Nc1cccc(-c2ccc(-c3nc4ccccc4[nH]3)s2)c1 (configuration not stated),2
6,COc1ccc2nccc([C@@H](O)CN3CCC(NCCOc4ccccc4C(F)(F)F)CC3)c2c1.O=C(O)C(=O)O,2
7,COC(=O)C(C)NCC(=O)c1ccccc1.Cl (configuration not stated),5
8,CO/C(=C\C=C\c1cc2cc(Cl)c(Cl)cc2[nH]1)C(=O)NCCCN1CCN(c2cccc(CCCO)c2)CC1,66
9,O=C(Nc1ccc(C(=O)Oc2ccc(-c3ccccc3)cc2)cc1)N[C@@H](Cc1ccc(O)cc1)C(=O)NC1CCN(Cc2ccc(O)cc2)C1.O=C(O)C(F)(F)F (some centres not stated),0
10,CCOC(=O)c1c(NC(=O)c2ccccc2)sc2c(O)c(CN(CC)CC)ccc12.Cl,9
11,c1ccc(Oc2ccc(Nc3ccnc4cc(-c5csc(CNCCN6CCOCC6)n5)ccc34)cc2)cc1,0
12,Cc1[nH]c2ccc(-c3ccc(N(C)C)cc3)cc2c(=O)c1Cl,0
13,CC(C)CN1CCCN(Cc2cccc(NC(=O)c3ccc(-c4ccccc4)cc3)c2)CC1.O=C(O)C(F)(F)F,30
14,Cc1cc(N[C@@H](CC(C)C)C(=O)NCCOc2ccccc2)nc(Nc2ccccc2)n1.O=C(O)C(F)(F)F,9
15,CC(=O)C1=NN(c2ccc(Cl)cc2)C(c2cccs2)N1c1ccccc1 (configuration not stated),0
16,O=C(NCCN1CCOCC1)c1csc(C2CCCN(C(=O)c3ccc(O)c(-c4cc(Cl)cc(Cl)c4)c3)C2)n1 (configuration not stated),12
17,CC(C)(NCc1ncc[nH]1)c1nc(-c2ccc(Cl)c(O)c2)c(-c2ccncc2)[nH]1.Cl,42
18,O=C(Nc1ccc(Cl)c(Cl)c1)Nc1ccc2nccc(N3CCN(Cc4ccccc4)CC3)c2c1,31
19,COc1ccc2nccc(NCC3(O)CCC(NCc4ccc5c(n4)NC(=O)CS5)CC3)c2n1.Cl (configuration not stated),16
20,COc1ccc(-c2ccc(CNC(=O)c3cccc(C#N)c3)c(F)c2)cc1CN1CCCN(C)CC1.O=C(O)C(F)(F)F,8
